Measured values from PubChem BioAssay (NCATS).
Records with an inconclusive call do not appear. The source made the active and inactive calls. Unless noted, calls follow the shape of the dose curve; as a rule, active = well fitted curve in the direction sought with a large enough effect; inconclusive = small, poorly fitted or top-dose-only effect, or another doubt; inactive = no such curve, though single readings can be large; an effect the other way counts as inactive or inconclusive.

Tests used:
[1] = KB-8-5-11 Cancer Cell Toxicity qHTS against the NCATS CANVASS Library (AID 1347364); details: KB-8-5-11 MDR cells viability, CellTiter-Glo, 72 h; series mostly up to 46.1 µM; also: nearly all actives have a fitted effect of over 75% in size; also: potency is read from the fitted curve at half-maximal effect
In short: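 Plate 500 KB-8-5-11 cells per well in DMEM + 10% FBS, add compounds by pin transfer, incubate 72 hr at 37C. Add CellTiter-Glo, wait 10 minutes at room temperature, read luminescence.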

[2] = MCF7 Cancer Cell Toxicity qHTS against the NCATS CANVASS Library (AID 1347369); details: MCF7 viability, ATP luminescence (CellTiter-Glo), 72 h; series mostly up to 46 µM
In short: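 Cells seeded at 500/well, then compound pinned. Plates incubated 72 hr at 37C, 5% CO2. CellTiterGlo added; luminescence read.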

[3] = qHTS for ATAD5 Antagonist screened against the NCATS CANVASS Library (AID 1347370); details: HEK293T-ATAD5-luc, 5-FUrd stimulated, luminescence, 16 h; series mostly up to 46.1 µM;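 also: HEK293T cells carrying an ATAD5 luciferase reporter co-treated with 10 µM 5-fluorouridine; nearly all actives have a fitted effect of over 65% in size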
In short: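 HEK293T cells with stably integrated ATAD5-luciferase reporter, 2000/well, 5 h attachment; compounds plus 10 µM 5-fluorouridine, 16 h at 37 °C. Luciferase luminescence read, with CellTiter-Fluor viability read first.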

[4] = molecular target: Nuclear receptor subfamily 1 group I member 3 (Homo sapiens) (UniProt Q14994); assay: qHTS for Constitutive Androstane Receptor (CAR) Antagonist screened against the NCATS CANVASS Library (AID 1347372); details: HepG2-hCAR-CYP2B6 luciferase, CITCO-stimulated antagonist mode; series mostly up to 46.1 µM; also: potency is read from the fitted curve at half-maximal effect
In short: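 HepG2 cells stably carrying hCAR and a CYP2B6-2.2kb luciferase reporter were exposed to compounds plus 50 nM CITCO for 24hr at 37C. CAR activity was read by ONE-Glo luminescence, with viability measured first by CellTiter-Fluor.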

[5] = qHTS for Hypoxia signaling pathway (HIF-1) antagonists against the NCATS CANVASS Library (AID 1347374); details: HRE-bla ME-180 cells, HIF-1 beta-lactamase reporter, CoCl2; series mostly up to 38.3 µM; also: nearly all actives have a fitted effect of over 60% in size; also: potency is read from the fitted curve at half-maximal effect
In short: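 HRE-bla ME-180 cells in medium with 0.5% dialyzed FBS received compounds (11-point series) plus CoCl2 (60 uM addition stock) for 17 hrs at 37C. Beta-lactamase activity read with CCF4 (405 nm ex, 460/530 nm em); CellTiter-Glo viability measured in same wells.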

[6] = qHTS for Inflammasome Signaling Inhibitors: IL-1-beta AlphaLISA screen against the NCATS CANVASS Library (AID 1347379); details: THP-1 LPS/ATP, IL-1B AlphaLISA secretion, 16 h; series mostly up to 57.5 µM;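 also: human THP-1 cells primed with LPS then triggered with ATP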;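 as to Potency: secreted IL-1B measured as AlphaLISA emission at 615 nm; potency is read from the fitted curve at half-maximal effect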
In short: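 THP-1 cells pretreated 1 hr with compound (up to 57.5 uM final), then stimulated with LPS (250 ng/mL final) and ATP (1.25 mM final). Secreted IL-1B measured by AlphaLISA after 16 hr; glyburide as positive control.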

[7] = qHTS for Activators of p53 Stress Response Pathway screened against the NCATS CANVASS Library (AID 1347388); details: p53RE-bla HCT-116, beta-lactamase reporter, 16 h; series mostly up to 46.1 µM
In short: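 p53RE-bla HCT-116 cells (4000/well) were plated 5 h at 37C, exposed to compounds for 16 h at 37C over an 11-point concentration series, then loaded with CCF4 for 2 h at room temperature; 460/530 nm emission ratio read.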

[8] = Secretion counterscreen for inhibitors of the SERCaMP assay screened against the NCATS CANVASS Library (AID 1347390); details: SH-SY5Y constitutive GLuc secretion, luminescence, 20 h; series mostly up to 76.6 µM;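 also: light from luciferase secreted into medium read as a measure of general secretion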; also: potency is read from the fitted curve at half-maximal effect
In short: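 SH-SY5Y-GLuc STOP cells; 4 h attach; cpds 0.001 - 77 uM (qHTS, 11 pts), 20 h 37C/5% CO2; coelenterazine in glow buffer; luminescence, 5 s exposure.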

[9] = qHTS for activators of dead-cell proteases activity screened against the NCATS CANVASS Library (AID 1347392); details: HepG2 cytotoxicity, dead-cell protease luminescence, 5 h; series mostly up to 46.1 µM;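 also: luminescence from protease leaking out of membrane-damaged cells cleaving impermeant substrate; rising signal means more cytotoxicity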
In short: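 HepG2 cells (2000/well) attached 18 h at 37C, then exposed 5 h to compounds (11-point qHTS). Dead-cell protease activity read as luminescence from cell-impermeant AAF-aminoluciferin substrate after 15 min at room temperature.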

[10] = qHTS for inhibitors of ER calcium dysfunction: SERCaMP assay screened against the NCATS CANVASS Library (AID 1347393); details: SH-SY5Y GLuc-SERCaMP (Gaussia luciferase released on ER calcium loss) secretion, thapsigargin, luminescence; series mostly up to 76.6 µM; also: nearly all actives have a fitted effect of over 40% in size; also: potency is read from the fitted curve at half-maximal effect
In short: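 qHTS in SH-SY5Y reporter cells: 16 h compound pretreatment, 4 h thapsigargin, then secreted Gaussia luciferase measured by luminescence.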

[11] = qHTS for inhibitors of Wild type Zika virus screened against the NCATS CANVASS Library (AID 1347396); details: Vero cells, Zika virus CPE, CellTiter-Glo, 72 h; series mostly up to 45.9 µM; also: potency is read from the fitted curve at half-maximal effect
In short: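 Vero 766 cells, 1000/well, o/n attach; cpds pin-transferred (11-pt qHTS); WT Zika added; 72 h, 37C, 5% CO2; CellTiter Glo lumi. Uninfected + vehicle = 100% inhibition.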

[12] = Redox Reaction Profiling qHTS: Assay Interference Panel against the NCATS CANVASS Library (AID 1347401); details: resazurin-DTT redox cycling, fluorescence, 15 min; series mostly up to 57.1 µM
In short: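 Resazurin (5 uM) conversion to resorufin measured with 200 uM DTT in 50 mM HEPES pH 7.3, 50 mM NaCl. Compounds tested in 11-point qHTS series. Fluorescence (ex 525/em 598 nm) read before and after 15 min dark incubation.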

[13] = qHTS for inhibitors of Rabies Virus screened against the NCATS CANVASS Library (AID 1347402; calls by dose curve); details: Rabies virus infection cell assay; series mostly up to 45.9 µM
[14] = molecular target: Guanine nucleotide-binding protein G(i) subunit alpha-1 (Homo sapiens) (UniProt P63096); assay: qHTS Assay for Inhibitors of RGS12 GoLoco Motif Activity (Green Fluorophore) (AID 879); details: Galphai1/FITC-RGS12 GoLoco peptide, fluorescence polarization; series mostly up to 57.1 µM;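 also: negative values mean loss of peptide binding seen as reduced polarization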
In short: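 Fluorescence polarization assay: 50 nM Gαi1 with 10 nM FITC-labeled RGS12 GoLoco peptide in 10 mM Tris pH 7.5, 150 mM NaCl, 0.1 mM GDP, 0.05% NP40, 10 min at room temperature with compound.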

[15] = molecular target: Pyruvate kinase (Leishmania mexicana) (UniProt Q27686); assay: qHTS Validation Assay for Inhibitors of Leishmania Mexicana Pyruvate Kinase (AID 945); details: purified L. mexicana pyruvate kinase, enzyme activity, E451W mutant enzyme; series mostly up to 57.5 µM
In short: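 Pyruvate kinase activity of E451W LmPYK (0.2 nM) was followed as ATP output after 1 h at room temperature with 0.5 mM PEP and 0.1 mM ADP, detected by PKLight luminescence.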

[16] = molecular target: alpha-glucosidase (Oryza sativa, rice) (UniProt Q653V4); assay: Counterscreen for Glucocerebrosidase Inhibitors: qHTS Assay for Rice alpha-Glucosidase at pH 5.0 (AID 997); details: rice alpha-glucosidase enzyme activity; series mostly up to 76.9 µM
In short: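 Rice alpha-glucosidase (4 nM final) with 400 uM 4-methylumbelliferyl-alpha-D-glucopyranoside in citrate buffer pH 5.0, 20 min at room temperature, stopped at pH 10; fluorescence 365/440 nm, compounds 0.7 nM–77 uM, AC50 from Hill fits.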

[17] = molecular target: Cytochrome P450 2C19 (Homo sapiens) (UniProt P33261); assay: qHTS Assay for Inhibitors and Substrates of Cytochrome P450 2C19 (AID 899); details: recombinant CYP2C19, luciferin-H EGE luminescence; series mostly up to 57.1 µM; also: potency is read from the fitted curve at half-maximal effect; nearly all actives have a fitted effect of over 60% in size
In short: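 NADPH-dependent conversion of Luciferin-H EGE (10uM, at KM) by 5nM enzyme in 50mM KPO4, 60 min at 37C following 10 min compound preincubation. Stopped with luciferin detection buffer; luminescence read after 20 min.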

[18] = molecular target: Cytochrome P450 2C9 (Homo sapiens) (UniProt P11712); assay: qHTS Assay for Inhibitors and Substrates of Cytochrome P450 2C9 (AID 883); details: recombinant CYP2C9, luciferin-H luminescence, 60 min; series mostly up to 57.1 µM; also: nearly all actives have a fitted effect of over 60% in size; also: potency is read from the fitted curve at half-maximal effect
In short: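 A luminogenic readout tracked human CYP2C9 (10nM) converting deoxyluciferin (100uM, at KM) in 25mM KPO4 during 60 min at 37C with regenerated NADPH. Values normalized to 57uM sulphaphenazole as complete inhibition.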

[19] = molecular target: Cytochrome P450 3A4 (Homo sapiens) (UniProt P08684); assay: qHTS Assay for Inhibitors and Substrates of Cytochrome P450 3A4 (AID 884); details: recombinant CYP3A4, Luciferin-PPXE luminescence; series mostly up to 57.1 µM; also: nearly all actives have a fitted effect of over 50% in size; also: potency is read from the fitted curve at half-maximal effect
In short: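 20 nM human CYP3A4 with 25 uM Luciferin-PPXE (at KM) in 200 mM KPO4, preincubated 10 min with compound; NADPH regeneration started a 60 min RT reaction. Luciferin detected by luminescence, normalized to 57 uM ketoconazole as full inhibition.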

Measured: Potency

Chain of Cytochrome P450 3A4 (Homo sapiens) (P08684 whole entry, looked up): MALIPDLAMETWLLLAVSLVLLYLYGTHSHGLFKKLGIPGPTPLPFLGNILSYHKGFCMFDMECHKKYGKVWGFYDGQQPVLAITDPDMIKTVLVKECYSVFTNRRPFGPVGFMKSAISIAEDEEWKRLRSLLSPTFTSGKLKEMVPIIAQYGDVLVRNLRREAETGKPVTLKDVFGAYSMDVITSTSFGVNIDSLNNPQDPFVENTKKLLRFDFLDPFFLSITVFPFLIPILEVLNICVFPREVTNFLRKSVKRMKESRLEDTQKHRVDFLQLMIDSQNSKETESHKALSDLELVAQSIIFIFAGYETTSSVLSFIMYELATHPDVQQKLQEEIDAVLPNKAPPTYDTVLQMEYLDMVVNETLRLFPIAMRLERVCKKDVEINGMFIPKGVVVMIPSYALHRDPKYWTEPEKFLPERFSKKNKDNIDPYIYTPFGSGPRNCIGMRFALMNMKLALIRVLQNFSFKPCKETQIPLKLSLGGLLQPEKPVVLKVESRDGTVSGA
Chain of Cytochrome P450 2C19 (Homo sapiens) (P33261 whole entry, looked up): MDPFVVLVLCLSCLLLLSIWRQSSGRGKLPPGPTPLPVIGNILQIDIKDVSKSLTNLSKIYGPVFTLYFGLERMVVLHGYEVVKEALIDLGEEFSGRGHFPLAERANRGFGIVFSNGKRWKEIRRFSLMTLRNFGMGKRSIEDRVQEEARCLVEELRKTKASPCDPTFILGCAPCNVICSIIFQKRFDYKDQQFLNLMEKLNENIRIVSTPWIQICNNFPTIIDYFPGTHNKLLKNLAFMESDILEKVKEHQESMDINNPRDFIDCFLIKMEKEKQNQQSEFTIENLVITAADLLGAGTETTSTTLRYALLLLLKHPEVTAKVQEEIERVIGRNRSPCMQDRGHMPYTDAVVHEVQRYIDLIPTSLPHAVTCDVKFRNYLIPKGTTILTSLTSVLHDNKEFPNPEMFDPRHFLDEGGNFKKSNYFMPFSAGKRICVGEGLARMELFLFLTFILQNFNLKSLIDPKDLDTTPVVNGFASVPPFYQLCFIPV
Chain of Cytochrome P450 2C9 (Homo sapiens) (P11712 whole entry, looked up): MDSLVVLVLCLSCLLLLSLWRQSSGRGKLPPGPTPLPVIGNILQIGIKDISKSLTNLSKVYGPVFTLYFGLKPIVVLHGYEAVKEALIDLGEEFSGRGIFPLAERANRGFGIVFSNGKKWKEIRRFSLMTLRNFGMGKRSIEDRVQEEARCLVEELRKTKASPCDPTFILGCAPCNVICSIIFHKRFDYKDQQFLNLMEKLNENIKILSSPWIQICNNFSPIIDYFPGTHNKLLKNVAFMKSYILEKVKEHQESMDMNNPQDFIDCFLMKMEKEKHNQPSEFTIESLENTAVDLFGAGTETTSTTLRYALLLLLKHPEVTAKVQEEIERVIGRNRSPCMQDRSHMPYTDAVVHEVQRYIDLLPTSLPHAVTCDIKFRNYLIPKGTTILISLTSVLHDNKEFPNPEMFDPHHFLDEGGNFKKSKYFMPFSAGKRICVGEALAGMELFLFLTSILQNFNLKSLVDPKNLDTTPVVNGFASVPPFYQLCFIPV
Chain of Nuclear receptor subfamily 1 group I member 3 (Homo sapiens) (Q14994 whole entry, looked up): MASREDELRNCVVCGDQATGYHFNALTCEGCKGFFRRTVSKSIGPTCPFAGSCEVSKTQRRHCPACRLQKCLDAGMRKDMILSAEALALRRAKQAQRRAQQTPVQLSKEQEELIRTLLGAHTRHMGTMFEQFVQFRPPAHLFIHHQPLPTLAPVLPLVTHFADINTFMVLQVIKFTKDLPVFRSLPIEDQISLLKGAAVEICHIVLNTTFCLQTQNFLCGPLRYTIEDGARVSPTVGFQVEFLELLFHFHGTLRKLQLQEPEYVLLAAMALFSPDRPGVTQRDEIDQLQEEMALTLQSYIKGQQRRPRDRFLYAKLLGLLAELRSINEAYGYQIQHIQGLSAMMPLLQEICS
Chain of Pyruvate kinase (Leishmania mexicana) (Q27686 2-499 E452W): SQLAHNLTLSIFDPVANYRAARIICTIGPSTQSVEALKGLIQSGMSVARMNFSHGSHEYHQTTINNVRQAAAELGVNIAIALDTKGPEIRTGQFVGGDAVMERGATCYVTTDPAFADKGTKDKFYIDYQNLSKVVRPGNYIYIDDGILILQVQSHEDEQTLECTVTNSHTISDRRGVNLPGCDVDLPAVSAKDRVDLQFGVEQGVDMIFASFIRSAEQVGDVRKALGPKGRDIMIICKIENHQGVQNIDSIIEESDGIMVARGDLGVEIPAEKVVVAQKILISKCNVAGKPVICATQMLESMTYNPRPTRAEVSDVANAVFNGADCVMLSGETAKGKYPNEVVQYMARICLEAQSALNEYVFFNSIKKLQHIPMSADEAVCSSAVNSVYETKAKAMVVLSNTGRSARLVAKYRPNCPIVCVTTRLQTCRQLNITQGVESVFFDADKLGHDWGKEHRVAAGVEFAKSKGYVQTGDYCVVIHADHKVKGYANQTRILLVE
Chain of Guanine nucleotide-binding protein G(i) subunit alpha-1 (Homo sapiens) (P63096 whole entry, looked up): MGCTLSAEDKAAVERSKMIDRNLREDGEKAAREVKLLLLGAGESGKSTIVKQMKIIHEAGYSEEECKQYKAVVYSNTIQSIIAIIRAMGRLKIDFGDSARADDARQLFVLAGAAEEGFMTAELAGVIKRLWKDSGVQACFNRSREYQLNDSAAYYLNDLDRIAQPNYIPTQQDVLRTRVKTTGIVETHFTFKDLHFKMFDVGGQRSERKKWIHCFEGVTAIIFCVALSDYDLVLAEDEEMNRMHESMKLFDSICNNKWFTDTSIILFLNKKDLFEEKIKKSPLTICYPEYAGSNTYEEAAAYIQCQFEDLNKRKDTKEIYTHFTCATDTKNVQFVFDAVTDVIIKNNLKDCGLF

CC[N@@+]1([O-])C[C@]2(C)CC[C@@H](O)[C@@]34C5C[C@H]6CC[C@@]5(C(C[C@H]23)C41)[C@H](O)[C@@]6(O)CO (stereo partly specified)
not listed: [14] | [15] | [16] | [17] | [18] | [19]
inactive: all other assays above

O=C(c1ccccc1O)c1[nH]c(Cl)c(Cl)c1-n1c(C(=O)c2ccccc2O)cc(Cl)c1Cl
active: [1] 2.64 µM | [4] 3.71 µM | [5] 1.18 µM | [6] 15.3 µM | [8] 19.3 µM
inactive: [9] | [10] | [12]

COC(=O)C1=C2Nc3ccccc3[C@@]23CCN2CC(C(C)=O)C1C[C@H]23 (stereo partly specified)
active: [10] 17.2 µM
not listed: [14] | [15] | [16] | [17] | [18] | [19]
inactive: all other assays above

CCCCC[C@@H]1OC(=O)[C@@H](C)N(C)C(=O)[C@H](CCCCC)OC(=O)C(C)N(C)C(=O)[C@H](CCCCC)OC(=O)[C@@H](C)N(C)C(=O)[C@H](CCCCC)OC(=O)C(C)N(C)C1=O (stereo partly specified)
inactive: [7] | [8] | [12]
active: [4] 11.7 µM | [5] 11.8 µM | [11] 11.7 µM

CNCCc1ccccc1
not listed: [14] | [15] | [16] | [17] | [18] | [19]
inactive: all other assays above

Oc1ccc2c3c1O[C@H]1c4oc5ccccc5c4C[C@]4(O)[C@H](C2)N(CC2CC2)CC[C@@]314
inactive: [14] | [15] | [16]

N[C@H](Cc1o[nH]c(=O)c1Cl)C(=O)O
active: [17] 1.26 µM

CCC(=O)CCCCC[C@@H]1NC(=O)[C@H]2CCCCN2C(=O)[C@H]([C@@H](C)CC)NC(=O)[C@H](Cc2cn(OC)c3ccccc23)NC1=O
inactive: [2] | [3] | [5] | [8] | [9] | [10] | [12]
active: [1] 13.2 µM | [4] 2.34 µM

C(=C/c1ccccc1)/CN1CCN(CCOC(c2ccccc2)c2ccccc2)CC1
active: [18] 5.01 µM

O=C(O)c1ccccc1-c1c2cc(Br)c(=O)cc-2oc2[c]([Hg])c(O)c(Br)cc12
active: [18] 0.631 µM | [19] 25.1 µM | [17] 3.16 µM

NC(=NCc1ccc(Cl)cc1)SCCCc1cnc[nH]1
active: [19] 1.58 µM

N#CC(C#N)=NNc1ccc(OC(F)(F)F)cc1
active: [19] 5.01 µM

Cc1c(C(=O)c2ccc3ccccc3c2)c2cccc3c2n1[C@H](CN1CCOCC1)CO3
inactive: [18]
active: [19] 7.94 µM

CCOC(=O)c1ncn2c1CN(C)C(=O)c1cc(N=[N+]=[N-])ccc1-2
inactive: [19]

NC[C@H](CC(=O)O)c1ccc(Cl)cc1
active: [17] 2.51 µM
